High-throughput results: PubChem BioAssay, The Scripps Research Institute Molecular Screening Center
GBA activity up: increases beta-glucosidase activity in Gaucher fibroblasts. P04062. L444P Gaucher fibroblasts, 4-MU-glucoside fluorescence, 3 days. activation, % at 10 µM. actives 0.44% (n = 30,000); in the data active = activation above about 65%;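 note: 0% = vehicle wells and 100% = positive control wells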
The depositor's hits bear a star. The full list was thinned out, with hits kept by preference.

SMILES | GBA activity up
O=c1cccc2n1CC1CC2CN(Cc2cccc(Cl)c2Cl)C1 (stereo not drawn) | 404*
CC(C)=CCC12CN3CCN(CC(C3)C1=O)C2 | -21
O=C1CC(=O)N(c2ccc3c(c2)OCO3)C(=O)N1 | 81*
CCSc1cc(C2C(C#N)=C(N)Oc3n[nH]c(C)c32)c(C)o1 (stereo not drawn) | -26
CCOCCCNC(=O)CN1C2CCC1CC(O)(c1ccc(OC)cc1)C2 (stereo not drawn) | 6
COc1ccc(C(=O)N2CCCC2=O)cc1 | -15
COc1cc2nc(CN3CC=C(c4ccccc4)CC3)[nH]c(=O)c2cc1OC | -85
CCCNC(=O)N1C2CCC1CC(O)(c1cccnc1)C2 (stereo not drawn) | -1
ClC1=CCC2CN(CCN3CCCCC3)CC2C1 (stereo not drawn) | -33
Cc1cccnc1NC1=NCC(C)S1 (stereo not drawn) | -3
